TDP1 cell noCPT: qHTS for Inhibitors of human tyrosyl-DNA phosphodiesterase 1 (TDP1): qHTS in cells in absence of CPT. Potency, µM (doses to about 46.2 µM), for inactives: top-dose activity change, negative = growth inhibition, actives largely listed as inhibitors. 420,000 compounds, 15% hits. AID 686978, 2013. DT40 Tdp1-/- hTDP1 cells, no CPT, ATP luminescence, 48 h; further: on the % scale 0 is the no-effect control and ±100 the full control effect; nearly all actives have a fitted effect of over 55% in size
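Chicken DT40 Tdp1-/- cells stably complemented with human TDP1 were seeded at 400 cells/well with DMSO in place of 20 nM camptothecin. After compound pinning, cells grew at least 48 hr at 37 °C; viability read by CellTiter-Glo luminescence.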
TDP1 cell CPT: qHTS for Inhibitors of human tyrosyl-DNA phosphodiesterase 1 (TDP1): qHTS in cells in presence of CPT; AID 686979, 2013; Potency, µM (titrated, usually from 46.2 µM), inactives show top-dose activity change, negative = growth inhibition, hits mostly inhibitors; chicken DT40 Tdp1-/-;hTDP1 cells + 20 nM CPT, ATP luminescence, 48 h; 420,000 compounds, 12% hits; further: on the % scale 0 is the no-effect control and ±100 the full control effect; nearly all actives have a fitted effect of over 55% in size
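Cell growth measured by CellTiter-Glo luminescence after a minimum 48 h, 37 C compound exposure with 20 nM CPT in Tdp1-knockout DT40 cells stably expressing hTDP1, seeded 400/well; qHTS titration format.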
ClpP mod: qHTS Assay for Activators of ClpP; purified B. subtilis ClpP, FRET peptide cleavage, 20 min; Potency, µM (titrated, usually from 57.5 µM), without a hit: at the top dose activity change, negative = active; 340,000 compounds, 1.9% hits; AID 651965, 2013; active means well fitted falling curve with a large enough effect; inconclusive means small, poorly fitted or top-dose-only effect; inactive means no such curve, though single readings can be large or run the other way; further: the source files actives as falling curves though it sought activators and does not explain the sign; nearly all actives have a fitted effect of over 65% in size
Target sequence (P80244 whole entry, looked up): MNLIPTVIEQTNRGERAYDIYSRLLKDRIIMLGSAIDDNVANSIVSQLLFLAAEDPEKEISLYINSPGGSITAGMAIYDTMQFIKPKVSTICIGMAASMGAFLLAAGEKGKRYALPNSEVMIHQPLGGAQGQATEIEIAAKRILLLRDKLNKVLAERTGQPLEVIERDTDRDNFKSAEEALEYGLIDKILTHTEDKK
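FRET quenching reversal measured ClpP activation: 10 microg/mL B. subtilis ClpP at pH 8 with the FRET-FV decapeptide, read at 430 nm after 320 nm excitation. The 20-min minus 0-min signal was scaled between DMSO/no-enzyme wells and ADEP (5.8 microM final).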
TDP1 inh: qHTS Assay for Inhibitors of Tyrosyl-DNA Phosphodiesterase (TDP1); recombinant TDP1, AlphaScreen DNA substrate cleavage; 350,000 compounds, 0.28% hits; Tyrosyl-DNA phosphodiesterase 1 (Homo sapiens), Q9NUW8; Potency, µM (top dose mostly 130 µM), for inactives: at the top dose activity change, negative = inhibition, actives largely listed as inhibitors; AID 485290, 2010; further: on the % scale 0 is the no-effect control and ±100 the full control effect; nearly all actives have a fitted effect of over 40% in size
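Tdp1 1 nM final; 15 min RT w/ cpd; substrate 15 nM, 5 min; beads 10 ug/ml, 10 min; AlphaScreen read. Neg ctrl: no enzyme.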
Numbers without * were called inactive; u = inconclusive; x = no result given; [ ] = another dose, or the depositor's remark. An excerpt weighted towards active compounds, which were near 17% of everything screened. Unless noted, the call rests on the fitted dose curve; in most records, active means well fitted curve in the direction sought with a large enough effect; inconclusive means small, poorly fitted or top-dose-only effect, or another doubt; inactive means no such curve, though single readings can be large; an effect the other way counts as inactive or inconclusive. Potency means the concentration at half of the fitted maximal effect.

SMILES | TDP1 cell noCPT | TDP1 cell CPT | ClpP mod | TDP1 inh
C/C(=C\c1ccco1)C1C(C#N)=C(N)Oc2n[nH]c(-c3ccc(C)cc3)c21 (configuration not stated) | u | 16µM* | 0% | 3%
COc1cccc(CNC(=O)c2cc(C)nc3c2c(C)nn3-c2ccc(C)cc2)c1 | 16µM* | u | 5% | -12%
COc1ccc(CCNc2ncnc3c2[nH]c2cc(OC)c(OC)cc23)cc1OC | 6.5µM* | 4.6µM* | x | 2%
COc1cccc2c1CCc1c-2nc2ccccc2c1C(=O)O | -17% | -7% | x | x
CCC(C(=O)NCCCN1CCOCC1)n1c2ccccc2c2nc(=O)cc(C)n21 (configuration not stated) | 6% | 3% | 3% | 0%
CN1CCN(CCOCCOc2ccc(Br)cc2Cl)CC1 | u | u | -1% | x
COc1cc(/C=C2\SC(=Nc3ccc(Cl)c(C(=O)O)c3)NC2=O)c(Br)c(Br)c1O | 3% | -1% | x | 8.9µM*
COc1ccc(CNC(=O)c2ccc[nH]2)cc1Cl | 2% | 17% | -1% | 3%
CC(C)C(NS(=O)(=O)c1cccc(C(F)(F)F)c1)C(=O)O (configuration not stated) | 3% | -3% | 0% | 7%
CCCOc1cc(C)c(Cl)cc1S(=O)(=O)N(CC)CC | u | 18µM* | 0% | -12%[56.1 µM]
O=C(Cc1cccs1)Nc1ccccc1-c1nc2ccccc2[nH]1 | u | u | x | 2%
CCCc1cc(=O)oc2c(C)c(OCC(=O)Nc3ccc(CN4CCOCC4)cc3)ccc12 | u | 15µM* | 4% | 3%
Cc1ccc(C(=O)Nc2ccc3c(c2)N(C)C(=O)c2ccccc2S3)cc1 | 2.3µM* | 5.2µM* | -6% | 5%
COc1cccc(C2=Nc3cccc4cccc(c34)N2)c1 | u | u | 0% | -4%
CN(C(=O)Cn1ncc2c1-c1ccccc1OC2)c1ccc(Br)cc1 | u | -28% | -6% | 1%
COc1ccc(-c2cc(C(=O)Nc3ccc(Br)cc3)no2)cc1 | -20% | -5% | -1% | x
Cc1cccc(C(=O)Nc2nnc(S(=O)(=O)N(C)c3ccccc3C)s2)c1 | -27% | -18% | -9% | 8%
Cc1nn(C)c2c1c(-c1ccccc1)cc(=O)n2CC(=O)NC(C)c1ccccc1 (configuration not stated) | u | u | -17% | x
S=c1[nH]nc(-c2ccc3ccccc3n2)n1-c1cc(Cl)cc(Cl)c1 | 16µM* | u | -3% | -3%
COc1ccc(CCC(=O)N2c3ccccc3N=C(c3ccc(C(F)(F)F)cc3)C2C(=O)NC2CCCC2)cc1 (configuration not stated) | 18µM* | u | u | x
C/C(=C\c1ccco1)C1C(C#N)=C(N)Oc2n[nH]c(-c3ccccc3)c21 (configuration not stated) | -23% | -24% | -2% | 7%
CSCC[C@H](N)C(=O)N[C@@H](CO)C(=O)N[C@@H](CCCN=C(N)N)C(=O)N1CCC[C@H]1C(=O)N[C@@H](C)C(=O)N[C@@H](CS)C(=O)N1CCC[C@H]1C(=O)N[C@@H](CC(N)=O)C(=O)N[C@@H](CC(=O)O)C(=O)N[C@@H](CCCCN)C(=O)N[C@@H](Cc1ccc(O)cc1)C(=O)N[C@@H](CCC(=O)O)C(=O)O | x | x | x | 10%
O=[N+]([O-])c1ccc(N2CCNCC2)cc1Sc1nc2ccccc2[nH]1 | 23µM* | u | -3% | 2%
Cc1ccc(S(=O)(=O)N2CC3=C(C2)C2CC2(C)C3)cc1 (configuration not stated) | u | -16% | 1% | x
CCOc1ccc(NC(=O)CN(C)C(=O)c2ccc(N3CCCC3)c([N+](=O)[O-])c2)cc1OCC | -20% | 0% | -1% | x
SMILES | TDP1 cell noCPT | TDP1 cell CPT | ClpP mod | TDP1 inh
C/C(=N\NC(=O)CNc1ccccc1)c1ccccc1 | 2% | 1% | -3% | -2%
Cc1nn(CC(=O)Nc2ccccn2)c(C)c1Br | u | 8.2µM* | 1% | -3%
CCc1cccc(C)c1NC(=O)CN1C(=O)C2(SCC(=O)N2c2cccc(F)c2)c2ccccc21 (configuration not stated) | -23% | -29% | -2% | 4%
CCOC(=O)C(=Cc1ccc(-n2cncn2)cc1)C(=O)OCC | 13µM* | 12µM* | x | -2%
Cc1ccccc1-c1nnc(SCC(=O)Nc2cccnc2Cl)o1 | 16µM* | 13µM* | x | 0%
Cn1c(N)c(C(C[N+](=O)[O-])c2c(F)cccc2Cl)c(=O)n(C)c1=O (configuration not stated) | 2.1µM* | 2.6µM* | 0% | x
Cc1ccc(Oc2c(C(F)(F)F)oc3c(CN4CCCCC4C)c(O)ccc3c2=O)cc1 (configuration not stated) | 26µM* | u | -6% | x
O=C(COC(=O)COc1ccc2c(c1)CCC2)Nc1ccccc1 | 20% | 2% | 0% | 1%
O=C1c2ccccc2C(c2nnnn2Cc2ccccc2)N1CCc1c[nH]c2ccccc12 (configuration not stated) | u | u | 0% | x
CCOC(=O)C1(CC)Oc2ccccc2C(c2ccc(OC)cc2)=C1C(=O)OC (configuration not stated) | 18µM* | u | 1% | -11%[56.1 µM]
CCOC(=O)c1ccc(NS(=O)(=O)c2ccc(Br)s2)cc1 | -28% | -17% | -1% | 0%
O=C(NCCc1c[nH]c2ccccc12)c1cc2sccc2n1Cc1ccccc1 | 21µM* | 23µM* | 10% | 8%
Cc1ccc(C(=O)NCC(C)NC(=O)c2ccc(C)c([N+](=O)[O-])c2)cc1[N+](=O)[O-] (configuration not stated) | 15µM* | u | 0% | x
Cc1ccc(Cl)cc1N1CCN(C(=O)Cc2ccc(-n3c(=O)[nH]c4ccsc4c3=O)cc2)CC1 | u | u | 0% | -1%
CCN(CC)S(=O)(=O)c1ccc(S(=O)(=O)Nc2c(C)nn(C)c2C)cc1 | 4.6µM* | 6.5µM* | -1% | 4%
CCOC(=O)CSc1nc2ccc(C)cc2cc1C#N | -21% | -23% | -2% | -2%
COc1cccc(/C=C2/SC(=S)N(CCCC(=O)Nc3ccc(O)cc3)C2=O)c1 | u | u | 1% | 5%
O=S1(=O)N=C(Oc2ccccc2Cl)c2ccccc21 | x | x | x | 0%
COc1ccccc1/C=C/C(=O)c1cc(Br)ccc1OC(=O)c1ccco1 | u | u | -1% | x
Cc1ccc(CN=c2c([N+](=O)[O-])nn(-c3ccc4c(c3)OCCO4)n2O)cc1 | 23µM* | u | -2% | -3%
CCCCOCCCNC(=O)C[C@@H]1C[C@@]2(C(=O)OCC)CCCC=C2N(Cc2ccco2)C1=O | u | -15% | 2% | x
CCOc1ccccc1C(=O)OC(C)C(=O)Nc1ccc(S(=O)(=O)N2CCCC2)cc1 (configuration not stated) | u | -23% | -3% | 0%

Bioassay records deposited in PubChem BioAssay by National Center for Advancing Translational Sciences (NCATS).
